According to PubChem BioAssay (NCI):
About 79,000 compounds went through this panel and 15% of them were active in at least one assay; those are over-represented in the sample as a whole. Active and inactive are the calls of the source. No stated cut-off is given here; in the data, active means growth inhibition above about 70%; inactive means the rest.

Experiments:
[1] = NCI Yeast Anticancer Drug Screen. Data for the rad52 strain (AID 147);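 further: 0% = growth of vehicle-treated control cultures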; conditions: S. cerevisiae rad52 mutant growth inhibition, active compounds read high
In short: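 The repair-mutant yeast strain was incubated with compounds, then growth was read and inhibition derived relative to vehicle.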

[2] = NCI Yeast Anticancer Drug Screen. Data for the wt1 strain (AID 149);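 further: 0% = growth of vehicle-treated wt1 cultures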; conditions: S. cerevisiae wt1 strain (SPY 50644) growth inhibition, active compounds read high
In short: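 wt1 strain grown with compound or vehicle; inhibition taken from the growth difference.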

[3] = NCI Yeast Anticancer Drug Screen. Data for the rad50EPP+ strain (AID 151);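 further: 0% = growth of vehicle-treated control cultures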; conditions: S. cerevisiae rad50 mutant strain, active compounds read high
In short: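 Vehicle-normalised growth inhibition; rad50EPP+ yeast strain, altered in DNA damage repair, compound-treated.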

[4] = NCI Yeast Anticancer Drug Screen. Data for the mgt1 strain (AID 153); conditions: S. cerevisiae mgt1 mutant growth inhibition, active compounds read high
In short: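 Vehicle-normalized growth inhibition is determined in mgt1 yeast, a strain selected for a defined alteration in DNA repair or cell cycle control.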

[5] = NCI Yeast Anticancer Drug Screen. Data for the rad50 strain (AID 155);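 further: 0% = growth of vehicle-only cultures of the same strain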; conditions: S. cerevisiae rad50 strain growth inhibition, active compounds read high
In short: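 DNA repair mutant yeast, compound exposure, growth read-out; inhibition is taken relative to vehicle.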

[6] = NCI Yeast Anticancer Drug Screen. Data for the mec2-1 strain (AID 157); conditions: S. cerevisiae mec2-1 strain, active compounds read high
In short: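 Mutant yeast (mec2-1) grown with compound; growth inhibition relative to vehicle control reported.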

[7] = NCI Yeast Anticancer Drug Screen. Data for the rad14 strain (AID 159);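 further: 0% = growth of vehicle-treated control cultures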; conditions: S. cerevisiae rad14 strain growth inhibition, active compounds read high
In short: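 DNA repair-defective yeast, compound-exposed; % growth inhibition derived by comparison with vehicle-treated controls.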

[8] = NCI Yeast Anticancer Drug Screen. Data for the sgs1 mgt1 strain (AID 161);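 further: 0% = growth of cultures given vehicle only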; conditions: S. cerevisiae sgs1 mgt1 strain, active compounds read high
In short: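 This yeast growth screen uses a strain with defined DNA-repair lesions; compound-treated growth is compared with vehicle-treated growth.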

[9] = NCI Yeast Anticancer Drug Screen. Data for the CLN2oe strain (AID 163);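 further: 0% = growth of vehicle-only control cultures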; conditions: S. cerevisiae CLN2oe strain, active compounds read high
In short: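 Compounds are applied to yeast harbouring a defined cell-cycle control change; reduced growth compared with vehicle-treated controls gives the value.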

[10] = NCI Yeast Anticancer Drug Screen. Data for the cln2 rad14 strain (AID 165);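 further: 0% = growth equal to vehicle treated cultures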; conditions: S. cerevisiae cln2 rad14 strain, active compounds read high
In short: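 Readout is yeast growth inhibition versus vehicle-treated controls, using a strain with cln2 and rad14 alterations exposed to compound.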

[11] = NCI Yeast Anticancer Drug Screen. Data for the bub3 strain (AID 167); conditions: S. cerevisiae bub3 mutant strain, active compounds read high
In short: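 In this screen, a yeast mutant lacking normal mitotic checkpoint function is challenged with compound. Relative growth versus vehicle gives the inhibition value.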

[12] = NCI Yeast Anticancer Drug Screen. Data for the wt2 strain (AID 169);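 further: 0% = growth of vehicle-treated yeast cultures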; conditions: S. cerevisiae wt2 strain growth inhibition, active compounds read high
In short: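 Against vehicle-treated controls, the growth of yeast exposed to each compound was compared, and the inhibition was recorded.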

[13] = NCI Yeast Anticancer Drug Screen. Data for the mlh1 strain (AID 171);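 further: 0% = growth of vehicle-treated control cultures of the same strain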; conditions: S. cerevisiae mlh1 strain growth inhibition, active compounds read high
In short: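 Measured: yeast growth. Reference: vehicle-treated controls. Organism: strain with a defined alteration affecting DNA damage repair or cell cycle control, treated with compound.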

[14] = NCI Yeast Anticancer Drug Screen. Data for the sgs1 strain (AID 173);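 further: 0% = growth of vehicle-only control cultures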; conditions: S. cerevisiae sgs1 mutant, active compounds read high
In short: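 Each compound was added to cultures of the altered yeast strain. Growth was recorded, and inhibition was derived by comparison with vehicle controls.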

[15] = NCI Yeast Anticancer Drug Screen. Data for the mlh1 rad18 strain (AID 175); conditions: S. cerevisiae mlh1 rad18 strain growth inhibition, active compounds read high
In short: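 Genetically defined yeast (DNA repair-deficient) exposed to compounds; growth inhibition determined relative to vehicle.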

[16] = NCI Yeast Anticancer Drug Screen. Data for the rad18 strain (AID 177); conditions: S. cerevisiae rad18 mutant growth inhibition, active compounds read high
In short: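 Vehicle-treated cultures served as the baseline for scoring compound-induced growth inhibition in DNA-repair-mutant yeast.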

[17] = at 5.0 µM (retest, dose inferred, filed as 0.5)
[18] = at 50.0 µM (retest, dose inferred, filed as 5.0)

Measured: growth inhibition

CN(CCN(C)Cc1ccccc1)Cc1ccccc1
active: [5]; [18] 79% | [6]; [18] 81% | [15]; [18] 72%
inactive: [1]; at 1.2 µM -5% | [1]; at 3.7 µM 8% | [1]; at 11.0 µM -4% | [1]; at 33.0 µM 19% | [1]; at 100.0 µM 2% | [2]; at 1.2 µM -16% | [2]; at 3.7 µM -9% | [2]; at 11.0 µM -12% | [2]; at 33.0 µM 0% | [2]; at 100.0 µM 14% | [3]; at 1.2 µM -13% | [3]; at 3.7 µM -3% | [3]; at 11.0 µM -4% | [3]; at 33.0 µM -22% | [3]; at 100.0 µM -40% | [4]; at 1.2 µM -13% | [4]; at 3.7 µM -4% | [4]; at 11.0 µM 14% | [4]; at 33.0 µM 11% | [4]; at 100.0 µM 58% | [5]; at 1.2 µM -18% | [5]; at 3.7 µM -12% | [5]; [17] 40% | [5]; at 11.0 µM -5% | [5]; at 33.0 µM 9% | [5]; at 50.0 µM 24.5% | [5]; at 100.0 µM 6% | [6]; at 1.2 µM -33% | [6]; at 3.7 µM -19% | [6]; [17] 45% | [6]; at 11.0 µM -25% | [6]; at 33.0 µM -6% | [6]; at 50.0 µM 12.9% | [6]; at 100.0 µM 2% | [7]; at 1.2 µM 5% | [7]; at 3.7 µM 18% | [7]; at 11.0 µM 18% | [7]; at 33.0 µM 43% | [7]; at 100.0 µM 68% | [8]; [17] -1% | [8]; [18] 57% | [8]; at 50.0 µM 51.3% | [9]; at 1.2 µM -12% | [9]; at 3.7 µM -5% | [9]; at 11.0 µM 5% | [9]; at 33.0 µM 18% | [9]; at 100.0 µM 44% | [10]; [17] 16% | [10]; [18] 38% | [10]; at 50.0 µM 31.1% | [11]; at 1.2 µM -31% | [11]; at 3.7 µM -15% | [11]; [17] 14% | [11]; at 11.0 µM -13% | [11]; at 33.0 µM 9% | [11]; [18] 39% | [11]; at 50.0 µM 60.5% | [11]; at 100.0 µM 3% | [12]; at 1.2 µM -17% | [12]; at 3.7 µM -9% | [12]; at 11.0 µM 2% | [12]; at 33.0 µM 1% | [12]; at 100.0 µM 14% | [13]; at 1.2 µM 8% | [13]; at 3.7 µM 4% | [13]; at 11.0 µM 12% | [13]; at 33.0 µM 23% | [13]; at 100.0 µM 52% | [14]; at 1.2 µM -6% | [14]; at 3.7 µM -10% | [14]; at 11.0 µM -10% | [14]; at 33.0 µM 10% | [14]; at 100.0 µM 30% | [15]; [17] 25% | [15]; at 50.0 µM 32.3% | [16]; at 1.2 µM -2% | [16]; at 3.7 µM 14% | [16]; at 11.0 µM 17% | [16]; at 33.0 µM 32% | [16]; at 100.0 µM 35%

O=C(O)c1ccccc1/C=N/N=C1c2ccccc2-c2ccccc21
active: [10]; [18] 79%
inactive: [1]; at 1.2 µM -3% | [1]; at 3.7 µM -1% | [1]; at 11.0 µM -1% | [1]; at 33.0 µM 0% | [1]; at 100.0 µM 2% | [2]; at 1.2 µM -1% | [2]; at 3.7 µM 0% | [2]; at 11.0 µM 1% | [2]; at 33.0 µM 0% | [2]; at 100.0 µM 7% | [3]; at 1.2 µM -4% | [3]; at 3.7 µM 3% | [3]; at 11.0 µM -2% | [3]; at 33.0 µM 9% | [3]; at 100.0 µM 15% | [4]; at 1.2 µM -1% | [4]; at 3.7 µM 0% | [4]; at 11.0 µM 0% | [4]; at 33.0 µM -1% | [4]; at 100.0 µM 3% | [5]; at 1.2 µM 0% | [5]; at 3.7 µM -6% | [5]; [17] 10% | [5]; at 11.0 µM 7% | [5]; at 33.0 µM 0% | [5]; [18] 45% | [5]; at 50.0 µM 50.8% | [5]; at 100.0 µM 13% | [6]; at 1.2 µM -2% | [6]; at 3.7 µM -1% | [6]; [17] 2% | [6]; at 11.0 µM -2% | [6]; at 33.0 µM 0% | [6]; [18] 15% | [6]; at 50.0 µM 61.4% | [6]; at 100.0 µM 11% | [7]; at 1.2 µM 0% | [7]; at 3.7 µM -1% | [7]; at 11.0 µM 0% | [7]; at 33.0 µM -10% | [7]; at 100.0 µM 8% | [8]; [17] -7% | [8]; [18] 60% | [8]; at 50.0 µM 50% | [9]; at 1.2 µM -4% | [9]; at 3.7 µM 0% | [9]; at 11.0 µM 0% | [9]; at 33.0 µM -5% | [9]; at 100.0 µM 1% | [10]; [17] -23% | [10]; at 50.0 µM 45.7% | [11]; at 1.2 µM -3% | [11]; at 3.7 µM -1% | [11]; [17] -9% | [11]; at 11.0 µM 9% | [11]; at 33.0 µM 7% | [11]; [18] -3% | [11]; at 50.0 µM 48.5% | [11]; at 100.0 µM 4% | [12]; at 1.2 µM -1% | [12]; at 3.7 µM 0% | [12]; at 11.0 µM -1% | [12]; at 33.0 µM 0% | [12]; at 100.0 µM 5% | [13]; at 1.2 µM 1% | [13]; at 3.7 µM 2% | [13]; at 11.0 µM 1% | [13]; at 33.0 µM -9% | [13]; at 100.0 µM 8% | [14]; at 1.2 µM 0% | [14]; at 3.7 µM 2% | [14]; at 11.0 µM 1% | [14]; at 33.0 µM 4% | [14]; at 100.0 µM 3% | [15]; [17] -1% | [15]; [18] 39% | [15]; at 50.0 µM 68.5% | [16]; at 1.2 µM -3% | [16]; at 3.7 µM -1% | [16]; at 11.0 µM 2% | [16]; at 33.0 µM -4% | [16]; at 100.0 µM 6%
